The results in this text go back to PubChem BioAssay (NCI).

Several values for one entry are separate records, joined by “and”; a condition that tells them apart may be missing. Identical values can stand only once. Compounds without any hit were thinned out: in the full panel of roughly 83,000, 20% have a hit.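 How to read the values: 0–100, growth inhibition (40 = 60% inhibited); 0, no net growth; -100 to 0, cell death (-40 = 40% of starting cells died; -100 = all dead).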 Activity calls are given as the source filed them. The calls were made as follows: active = growth percent below 10; inactive = the rest.

The subject of the first assay is UACC-62 melanoma. The assay is described as follows: NCI-60 one-dose screen, 48 h (100 = growth as untreated, 0 = no growth, -100 = all killed). The note with it: 10 µM unless noted.
As for `Cc1ccc(-c2cc3nc(C(Cl)Cl)nc(-c4ccc(S(=O)(=O)N(C)C)cc4)n3n2)cc1`, the growth was 88.9% (inactive).
On the same count and under the same terms, with `CC1=C(C)C(=O)C(Nc2cccc(C(=O)OC(C)(C)C)c2)=C(Cl)C1=O` the figure was 93.4% (inactive); with `COC(=O)c1ccc(NC2=C(Cl)C(=O)C(C)=C(C)C2=O)cc1`, 5.89% (active); with `Cc1nc(/N=C(N)/N=C(\N)c2cccc(Br)c2)sc1C`, 28.1% (inactive).
`COC(=O)c1cccc(NC2=C(Cl)C(=O)c3nc(C)ccc3C2=O)c1`: the growth is 95.4% (inactive).
`CN(C)c1ccc(/C=N/Nc2nc(N/N=C/c3ccc(N(C)C)cc3)nc(N3CCCCC3)n2)cc1`: the growth is 101% (inactive).
Take `OCC(Nc1ncnc2ccc(-c3cnc4cnccn34)cc12)c1ccccc1` (centres undefined): the growth was 74.1% (inactive).
Take `COc1ccc(-c2cc(-c3ccc(N4CCOCC4)cc3)n3c(n2)nc2ccccc23)cc1OC`: the growth was 94.3% (inactive).
Still for that read-out and setting: in the case of `CCOC(=O)c1c(NC(=O)c2cccc(C(F)(F)F)c2)sc2c1CCC(=O)C2` it was 30.9% (inactive); in that of `CN1CCN(c2ccc(Nc3nc(NCCCNS(=O)(=O)c4ccc(Cl)cc4)c4sccc4n3)cc2)CC1`, -30.5% (active); in that of `CCOC(=O)C(=O)Nc1ccc2c(ccn2C(=O)c2cccc(F)c2)c1`, 93.5% (inactive).
On to `CCOc1cccc(/C(N)=N/C(N)=N/c2nc3ccccc3s2)c1`, for which the growth is 81.4% (inactive).
On the same count and under the same terms, in the case of `CN1CCN(c2ccc(Nc3nc(NCCCNS(=O)(=O)c4ccc(C(F)(F)F)cc4)c4sccc4n3)cc2)CC1` it was -80.3% (active); in that of `Cc1ccc2c(n1)C(=O)C(Cl)=C(Nc1cccc(C(F)(F)F)c1)C2=O`, 97.6% (inactive).

A further assay deals with LOX IMVI melanoma. The description is as above. The note with it: 10 µM unless noted.
Take `Cc1cc(Br)ccc1-n1cc(C#N)c(N)c1C(=O)c1ccc(Br)cc1`: the growth was 96.6% (inactive).
In the case of `CCCCCCN1C=C/C(=C\C(=O)n2ccc3ccccc32)c2ccccc21`, the growth is 18.7% (inactive).
Same read-out and setting: in the case of `Cc1ccc(CSC2=C(Cl)CN(c3ccc(Cl)cc3)C2=O)cc1` it was 33.9% (inactive); in that of `Clc1ccc(CSc2nnc(-c3ccc(Cl)cc3)n2-c2ccccc2)cc1`, 88.6% (inactive); in that of `NS(=O)(=O)c1ccc(CCn2c(-c3ccc(C(=O)O)cc3)nc(-c3ccccc3)c2-c2ccccc2)cc1`, 102% (inactive).
On the same count and under the same terms, with `CC(=C(c1ccc(OCCCN(C)C)cc1)c1ccc(OCCCN(C)C)cc1)c1ccc(Cl)cc1` the figure was 76.6% (inactive); with `CC[C@]12CC(C(=O)OC)=C3Nc4ccccc4[C@@]34CCN(C14)[C@@H]1c3cc4c(cc3O[C@@H]1[C@H]2O)NC1=C(C(=O)OC)C[C@@]2(CC)C3N(CC[C@@]143)C[C@H]1O[C@H]12` (some centres undefined), -64.6% (active).
On the same count and under the same terms, in the case of `Cc1ccc(-c2csc(N/N=C/c3cccs3)n2)cc1` it was 94.5% (inactive).
Turning to `CN1CCC[C@]2(C)[C@H]3CC[C@@H]4[C@@H]5[C@H]6OC[C@@]5(CCC6(C)C)CC[C@@]4(C)[C@]3(C)CC[C@H]2C1(C)C`, the growth was -74.5% (active).
Still for that read-out and setting: with `O=S(=O)(Oc1ccc(-c2cn3ccoc3n2)cc1)c1cccc(C(F)(F)F)c1` the figure was 94.7% (inactive).
As to `CC(Nc1c(C#N)cnc2ccc(-c3cncc(-c4n[nH]c(=O)o4)c3)cc12)c1ccccc1` (centres undefined), the growth is -8.49% (active).
For `C#CCN(C)CCCOc1ccc(NC(=O)CCCCCCCCC(=O)NO)cc1Cl`, the growth was 4.6% (active).
In the case of `CCCc1cc2cc(-n3nc(CC)c4c3CC(C)(C)CC4=O)cc(NC3CCC(O)CC3)c2c(=O)[nH]1` (centres undefined), the growth is 23.7% (inactive).
The same measure, in the same setting: in the case of `O=C(CN1CCN(c2cc(=O)[nH]c3ccc(F)cc23)CC1)N(c1ccccc1)c1ccccc1` it was 101% (inactive); in that of `CN1CCN(c2ccc(Nc3nc(NCCCNS(=O)(=O)c4cccc(F)c4)c4sccc4n3)cc2)CC1`, -58.1% (active).
For `COc1ccc(C(=NNS(=O)(=O)c2ccc(C)cc2)c2ccccc2)cc1OC`, the growth is 106% (inactive).
On the same count and under the same terms, in the case of `COc1ccc(/C=N/NC(=O)c2c(N)nn(C)c2Nc2ccccc2)cc1Oc1ccccc1` it was 95.3% (inactive); in that of `C#C[C@]1(O)CC[C@H]2[C@@H]3CC=C4c5sc(NCc6ccccc6)nc5CC[C@]4(C)[C@H]3CC[C@@]21C`, -5.72% (active).
With `Cc1cc(NS(=O)(=O)c2ccc(NC(=O)CSc3nc4ccccc4c(=O)n3-c3ccccc3)cc2)no1`, the growth is 94.1% (inactive).
As for `CC(C)NC(=O)c1cc(-c2ccc(NC(=O)Nc3ccc(F)c(C(F)(F)F)c3)cc2)nc2cccnc12`, the growth is 88.8% (inactive).
With `CCOC(=O)c1cccnc1Nc1ccc(NC(=O)Nc2ccc(Cl)c(C(F)(F)F)c2)cc1`, the growth is 22.5% (inactive).
Regarding `O=C(CSc1nc2ccccc2c(=O)n1-c1ccc(S(=O)(=O)Nc2ccc(Cl)nn2)cc1)Nc1ccc(S(=O)(=O)Nc2ccc(Cl)nn2)cc1`, the growth was 90.4% (inactive).
In the case of `COc1cc(-c2nc(-c3ccccc3)[nH]c2-c2ccnc(NCCCNS(=O)(=O)c3ccc(C(F)(F)F)cc3)n2)ccc1Cl`, the growth was 18.1% (inactive) and 47.6% (inactive).
Consider `Cc1csc(/N=C(N)/N=C(\N)c2cccc(C#N)c2)n1`, for which the growth is 78.1% (inactive).
As to `CC[C@]12C=CCN3CC[C@]4(C(=C(C(=O)OC)C1)Nc1cc5c(cc14)[C@@H]1[C@H](O5)[C@@H](O)[C@@]4(CC)CC(C(=O)OC)=C5Nc6cc(O)ccc6[C@@]56CCN1C46)C32` (some centres undefined), the growth was -83.8% (active).
For the compound `COc1ccc(OC)c(CCn2cncc2-c2c[nH]c3ccc(Cl)cc23)c1`, the growth was 47.3% (inactive).
On to `Cc1ccc(-c2cc3nc(C(Cl)Cl)nc(-c4ccc(S(=O)(=O)N(C)C)cc4)n3n2)cc1`, for which the growth is 45.7% (inactive).
Consider `CC1=C(C)C(=O)C(Nc2cccc(C(=O)OC(C)(C)C)c2)=C(Cl)C1=O`, for which the growth was 62.6% (inactive).
As to `COC(=O)c1ccc(NC2=C(Cl)C(=O)C(C)=C(C)C2=O)cc1`, the growth is 24.7% (inactive).
`Cc1nc(/N=C(N)/N=C(\N)c2cccc(Br)c2)sc1C`: the growth is 43.5% (inactive).
As to `COC(=O)c1cccc(NC2=C(Cl)C(=O)c3nc(C)ccc3C2=O)c1`, the growth was 10.2% (inactive).
Still for that read-out and setting: in the case of `CN(C)c1ccc(/C=N/Nc2nc(N/N=C/c3ccc(N(C)C)cc3)nc(N3CCCCC3)n2)cc1` it was -73.3% (active); in that of `OCC(Nc1ncnc2ccc(-c3cnc4cnccn34)cc12)c1ccccc1` (centres undefined), 85.2% (inactive); in that of `COc1ccc(-c2cc(-c3ccc(N4CCOCC4)cc3)n3c(n2)nc2ccccc23)cc1OC`, 78.4% (inactive).
Regarding `CCOC(=O)c1c(NC(=O)c2cccc(C(F)(F)F)c2)sc2c1CCC(=O)C2`, the growth is 9.07% (active).
As to `CN1CCN(c2ccc(Nc3nc(NCCCNS(=O)(=O)c4ccc(Cl)cc4)c4sccc4n3)cc2)CC1`, the growth was -84.6% (active).
Same read-out and setting: in the case of `CCOC(=O)C(=O)Nc1ccc2c(ccn2C(=O)c2cccc(F)c2)c1` it was 96.3% (inactive); in that of `CCOc1cccc(/C(N)=N/C(N)=N/c2nc3ccccc3s2)c1`, 13.2% (inactive).
As for `CN1CCN(c2ccc(Nc3nc(NCCCNS(=O)(=O)c4ccc(C(F)(F)F)cc4)c4sccc4n3)cc2)CC1`, the growth is -83.6% (active).
As to `Cc1ccc2c(n1)C(=O)C(Cl)=C(Nc1cccc(C(F)(F)F)c1)C2=O`, the growth is -61.8% (active).
